# In the library only some 21% were active in any assay of this set; here they are far more common.
# DRD3 agonist: agonists of human D3 dopamine receptor. P35462. D3R DiscoveRx beta-arrestin cells, luminescence, 90 min. max activation, %. hit rate 0.58% among 410,000. AID 652048; in the data active = max activation above about 30%; also: 0% is about no effect
#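 Agonist mode: compounds and dopamine controls were applied to plated cells for 90 min at 37 degrees C after an overnight attachment at 1500 cells/well. Luminescent read-out followed 30 - 60 minutes at room temperature with DiscoveRx detection reagent.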
# IL-1B inflam inh: inhibitors of inflammasome signaling (IL-1 beta secretion); THP-1 LPS/ATP IL-1B secretion, AlphaLISA, 16 h; active compounds read low; activity change, % at 57.5 µM; hit rate 4.7% among 360,000; in the data active = activity change below about -50%; inconclusive = mostly about -30% to -49%; also: % is scaled to controls: 0 for no effect and ±100 for the full control effect
#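 Secreted IL-1B measured by AlphaLISA bead assay after 16 h compound exposure of THP-1 cells; compounds (final up to 57.5 uM) added 1 h before LPS (250 ng/mL) and ATP (1.25 mM) stimulation; lower signal means less secretion.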
# DRD3 antagonist: D3 dopamine receptor (human) antagonism; hit rate 2.5% among 360,000; max response, negative = inhibition, %; P35462; D3R cells, DiscoveRx beta-arrestin luminescence, antagonist mode; active compounds read low; in the data active = max response below about -50%; inconclusive = no clear call, values can overlap the other calls; also: % is scaled to controls: 0 for no effect and ±100 for the full control effect
#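 Cells expressing the human receptor were seeded at 1500 cells/well, incubated overnight at 37 degrees C in 5% CO2, then exposed to library compounds with dopamine controls for 90 minutes at 37 degrees C before luminescent detection.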
# DT40 TDP1 no CPT: qHTS for Inhibitors of human tyrosyl-DNA phosphodiesterase 1 (TDP1): qHTS in cells in absence of CPT | DT40 Tdp1-/- hTDP1 cells, no CPT, ATP luminescence, 48 h | Potency, µM (series often up to 46.2 µM), inactives show at the top dose activity change, negative = growth inhibition, hits mostly inhibitors | hit rate 15% among 420,000; also: potency is read from the fitted curve at half-maximal effect; % is scaled to controls: 0 for no effect and ±100 for the full control effect; nearly all actives have a fitted effect of over 55% in size
#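 A cellular qHTS used chicken DT40 cells lacking endogenous Tdp1 but carrying stably transfected human TDP1. Compounds were applied without camptothecin, and cell growth kinetics were judged by ATP-dependent luminescence after ≥48 hr.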
# DT40 TDP1 CPT: growth inhibition of DT40 Tdp1-/-;hTDP1 cells with camptothecin (screen for TDP1 inhibitors); chicken DT40 Tdp1-/-;hTDP1 cells + 20 nM CPT, ATP luminescence, 48 h; hit rate 12% among 420,000; Potency, µM (series often up to 46.2 µM), for inactives: at the highest dose activity change, negative = growth inhibition, actives largely listed as inhibitors; AID 686979; also: potency is read from the fitted curve at half-maximal effect; % is scaled to controls: 0 for no effect and ±100 for the full control effect; nearly all actives have a fitted effect of over 55% in size
#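 Chicken DT40 Tdp1-/- cells stably complemented with human TDP1 were seeded at 400 cells/well in medium containing 20 nM camptothecin, exposed to pin-transferred compounds, and grown at 37 °C for at least 48 hr. Viability was read as ATP luminescence.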
# ClpP mod: qHTS Assay for Activators of ClpP | ATP-dependent Clp protease proteolytic subunit (Bacillus subtilis (strain 168)), P80244 | purified B. subtilis ClpP, FRET peptide cleavage, 20 min | Potency, µM (titrated, usually from 57.5 µM), for inactives: top-dose activity change, negative = active | hit rate 1.9% among 340,000; active = well fitted falling curve with a large enough effect; inconclusive = small, poorly fitted or top-dose-only effect; inactive = no such curve, though single readings can be large or run the other way; also: potency is read from the fitted curve at half-maximal effect; the source files actives as falling curves though it sought activators and does not explain the sign; nearly all actives have a fitted effect of over 65% in size
# Target sequence (P80244 whole entry, looked up): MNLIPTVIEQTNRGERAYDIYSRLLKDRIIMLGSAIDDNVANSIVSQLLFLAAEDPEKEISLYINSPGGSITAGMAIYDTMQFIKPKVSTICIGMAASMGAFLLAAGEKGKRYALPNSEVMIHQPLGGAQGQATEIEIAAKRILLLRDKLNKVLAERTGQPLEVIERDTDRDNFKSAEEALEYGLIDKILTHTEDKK
#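 FRET quenching reversal measured ClpP activation: 10 microg/mL B. subtilis ClpP at pH 8 with the FRET-FV decapeptide, read at 430 nm after 320 nm excitation. The 20-min minus 0-min signal was scaled between DMSO/no-enzyme wells and ADEP (5.8 microM final).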
# * hit, by the source's call; ? = inconclusive; / = no result given. Unless noted, calls follow the shape of the dose curve; as a rule, active = well fitted inhibition curve with a large enough effect; inconclusive = small, poorly fitted or top-dose-only effect; inactive = flat fitted curve, though single readings scatter.
SMILES,DRD3 agonist,IL-1B inflam inh,DRD3 antagonist,DT40 TDP1 no CPT,DT40 TDP1 CPT,ClpP mod
COc1ccccc1-c1nc(C#N)c(NCc2ccc(F)cc2)o1,-1.0,-21.8,22.1,?,-28.1%,14.2%
CCOc1ccc(-c2cc(OC(=O)c3ccc(F)cc3)c3c(C)oc(C)c3c(=O)c2)cc1,5.9,/,/,16.4µM*,?,-2.5%
Cc1ccc(C(=O)NCCCn2ccnc2)cc1[N+](=O)[O-],-8.0,12.8,?,-3.1%,-12.0%,0.6%
COc1ccccc1CNC(=O)C1CCN(Cc2nc(-c3ccc(OC)c(OC)c3)oc2C)CC1,-3.5,/,/,?,-13.3%,-13.5%
Cc1ccc(-c2ccc(CN3C(C(C)C)C(=O)N(Cc4cn(CCC5OCCO5)nn4)CCS3(=O)=O)cc2)c(C)c1 (stereo unspecified),-5.4,?,-7.7,18.4µM*,9.2µM*,-0.8%
COc1ccc2c(c1)Cc1sc(NC(=O)c3cccc(Br)c3)nc1-2,1.6,/,/,?,?,-8.9%
CCCCN(C)S(=O)(=O)c1ccc(C(=O)N(CCN(C)C)c2nc3ccc(C)cc3s2)cc1,-2.9,-9.0,-1.2,-17.2%,-15.5%,-1.8%
CCc1ccc(-c2nc(CN3CCC(C(=O)NCc4ccccc4OC)CC3)c(C)o2)cc1,-8.7,?,-17.2,?,18.4µM*,-1.7%
O=S(=O)(NC1c2cccc3cccc(c23)C1N1CCN(CCO)CC1)c1ccccc1 (stereo unspecified),-8.7,-8.0,0.0,14.6µM*,?,-5.3%
COc1ccc(CNC(=O)CSc2cc(=O)n(C)c3ccccc23)cc1,1.3,-23.1,2.2,16.4µM*,?,/
CCC(C)NCCCOc1ccc(Cl)cc1C(C)(C)C (stereo unspecified),-11.2,-8.5,-68.9*,?,?,-9.7%
Cc1cc([N+](=O)[O-])cc2c1NC(=O)C2(O)N1CCOCC1 (stereo unspecified),-6.9,0.0,-19.4,-19.0%,?,1.5%
COC(=O)c1ccc(NC(=O)CSCc2ccccc2C)cc1,-14.8,5.3,9.2,?,-23.3%,-0.9%
COc1ccc(NC(=O)CCCc2nnc3n(C(C)C)c(=O)c4sccc4n23)cc1Cl,7.5,/,/,23.1µM*,13µM*,0.3%
CCOc1cccc2c1OC1(C)CC2NC(=O)N1c1cccc(F)c1 (stereo unspecified),4.6,4.1,-50.6*,4.4%,10.6%,-1.1%
CCOc1ccc(NC(=O)CSc2nc3ccsc3c(=O)n2CCC(=O)O)cc1,4.0,19.4,6.8,24.3%,-3.2%,2.2%
c1nnc(NCNc2nncs2)s1,2.4,3.5,-4.4,?,?,-0.9%
O=C1CCCCN1CC(=O)N1CCCC(Nc2ccc(F)cc2)C1 (stereo unspecified),2.0,1.1,0.6,14.2%,7.6%,-3.0%
COc1ccccc1Nc1nnc(SCC(=O)NC2CCCC2)s1,-11.1,-4.3,-14.1,-10.5%,-19.8%,-1.9%
COc1ccccc1CN1[C@@H](CC(=O)O)c2ccccc2S1(=O)=O,8.5,41.0,-53.6*,-17.1%,?,0.0%
OC(COC(c1ccc(Cl)cc1)c1ccc(Cl)cc1)CN1CCN(c2ccccn2)CC1 (stereo unspecified),2.6,-83.7*,?,16.4µM*,?,/
O=C(Nc1ccn(CC(=O)N2CCN(c3ccccn3)CC2)c(=O)n1)OCc1ccccc1,5.5,7.0,-23.8,-27.3%,9.2%,3.8%
O=C(Nc1ccc2c(c1)OCCO2)C(CCc1ccccc1)N1CCN(C/C=C/c2ccccc2)CC1 (stereo unspecified),-6.8,?,-108.7*,?,?,1.3%
Cc1ccc(NC(=O)CSc2nccn2Cc2ccccc2)cc1C,0.4,0.0,10.4,20.6µM*,?,0.8%
